Inconclusive results are not listed. Active and inactive are the calls of the source. How the source made its calls, unless noted: active means hit-call score of the fitted dose curve at least 0.9, where 1 is the maximum; inconclusive means response in the unintended direction; inactive means score below 0.9.
Columns and labels:
[1] = biological target: Cellular tumor antigen p53 (Homo sapiens) (UniProt P04637); assay: TOX21_p53_BLA_p2_ratio: Tox21 HCT-116 p53 Agonism Beta-lactamase Assay, Ratio, Phase 2 (AID 2283592)
Summary of the method: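 Read-out is the blue/green (460/530 nm, 405 nm excitation) ratio after 2 h CCF4-AM loading, fitted as gain versus DMSO. Compounds, pinned at 217-fold dilution from DMSO stocks, stayed 16 h on HCT-116 beta-lactamase reporter cells seeded 5 h earlier.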

[2] = TOX21_p53_BLA_p4_viability: Viability Assessment in the Tox21 HCT-116 p53 Agonism Beta-lactamase Assay, Phase 4 (AID 2283597);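 further: hits lower the luminescence signal meaning cytotoxicity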
Summary of the method: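 Cytotoxicity as reduced cellular ATP (CellTiter-Glo luminescence, 30 min room temperature), measured in the same wells following the CCF4 FRET p53 reading. Human HCT-116 cells received compounds in DMSO (217-fold dilution) for 16 h.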

[3] = UKN5_HCS_SBAD2_cell_viability: Viability Assessment in the University of Konstanz (UKN) Leist Lab Neurite Outgrowth Assay in human iPSC-derived immature Dorsal Root Ganglia Neurons (UKN5) (AID 2284056; active means hit-call score of the fitted dose curve at least 0.9, where 1 is the maximum; inactive means score below 0.9)
Summary of the method: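 iPSC-derived immature peripheral neurons (SBAD2) seeded on Matrigel with CHIR99021, SU5402 and DAPT, dosed 1 h later for 24 h. Viability from Hoechst H-33342 and calcein-AM live staining, high-content imaging; bidirectional fit versus DMSO.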

[4] = UKN5_HCS_SBAD2_neurite_outgrowth: University of Konstanz (UKN) Leist Lab Neurite Outgrowth Assay in human iPSC-derived immature Dorsal Root Ganglia Neurons (UKN5) (AID 2284070; active means hit-call score of the fitted dose curve at least 0.9, where 1 is the maximum; inactive means score below 0.9); details: actives raise or lower the signal
Summary of the method: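 Neurite area from calcein-AM high-content images after 24 h exposure (staining included), with H-33342 for viability, fitted both directions against DMSO. Cells: thawed immature SBAD2 peripheral neurons, 100.000 cells/cm2, with CHIR99021, SU5402, DAPT; dosing 1 h after seeding.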

[5] = UKN2_HCS_IMR90_neural_migration: University of Konstanz (UKN) Leist Lab Neural Crest Cell Migration Assay in human induced IMR90 Pluripotent Stem Cells (UKN2) (AID 2284204; active means hit-call score of the fitted dose curve at least 0.9, where 1 is the maximum; inactive means score below 0.9); details: actives raise or lower the signal
Summary of the method: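 Stopper-exclusion migration (cMINC), human iPSC-derived neural crest cells; N2-S + EGF/FGF; compound added 24 h post-stopper removal, 24 h exposure. Readout: calcein-AM/Hoechst 30 min, HCS fluorescence imaging; bidirectional fitting, DMSO baseline.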

[6] = UKN4_HCS_LUHMES_neurite_outgrowth: University of Konstanz (UKN) Leist Lab Neurite Outgrowth Assay in human LUHMES cells (UKN4) (AID 2284206; active means hit-call score of the fitted dose curve at least 0.9, where 1 is the maximum; inactive means score below 0.9); details: actives raise or lower the signal
Summary of the method: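 After 24 h compound treatment beginning shortly after replating of 2-day-differentiated LUHMES cells, calcein-AM and H-33342 live staining allowed high-content imaging of neurite area and viability. Fitted bidirectionally against DMSO.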

[7] = UKN4_HCS_LUHMES_cell_viability: Viability Assessment in the University of Konstanz (UKN) Leist Lab Neurite Outgrowth Assay in human LUHMES cells (UKN4) (AID 2284232; active means hit-call score of the fitted dose curve at least 0.9, where 1 is the maximum; inactive means score below 0.9)
Summary of the method: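 Viability was read by high-content imaging of calcein-AM/H-33342-stained cells after 24 h toxicant exposure, staining included. Cells: human LUHMES on day 2 of dopaminergic differentiation, dosed shortly after attachment; DMSO baseline, bidirectional curve fitting.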

[8] = UKN2_HCS_IMR90_cell_viability: Viability Assessment in the University of Konstanz (UKN) Leist Lab Neural Crest Cell Migration Assay in human induced IMR90 Pluripotent Stem Cells (UKN2) (AID 2284233; active means hit-call score of the fitted dose curve at least 0.9, where 1 is the maximum; inactive means score below 0.9;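 further: cells exposed to compound for 24 h after a 24 h migration phase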)
Summary of the method: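 Viability read as calcein-AM fluorescence by high-content imaging, Hoechst co-stain, 30 min. Human iPSC (IMR90) neural crest cells had migrated 24 h into stopper-defined gaps before 24 h chemical exposure. Fitted bidirectionally relative to DMSO.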

[9] = TOX21_p53_BLA_p3_viability: Viability Assessment in the Tox21 HCT-116 p53 Agonism Beta-lactamase Assay, Phase 3 (AID 2283593);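 further: cells exposed to compound for 16 h before reading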
Summary of the method: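 HCT116 cells, 4000/well, dosed 5 h after plating by pin transfer (217-fold dilution from DMSO stock) and incubated 16 h at 37C, 5% CO2. Viability read as ATP luminescence with CellTiter-Glo after 30 min at room temperature.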

[10] = biological target: Cellular tumor antigen p53 (Homo sapiens) (UniProt P04637); assay: TOX21_p53_BLA_p3_ratio: Tox21 HCT-116 p53 Agonism Beta-lactamase Assay, Ratio, Phase 3 (AID 2283596)
Summary of the method: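 Cells were seeded at 4000/well, rested 5 h at 37C, then dosed with DMSO compound solutions (217-fold dilution) for 16 h. CCF4-AM substrate was loaded for 2 h at room temperature, and the 460/530 nm emission ratio was fitted for gain of signal versus DMSO.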

[11] = biological target: Cellular tumor antigen p53 (Homo sapiens) (UniProt P04637); assay: TOX21_p53_BLA_p5_ratio: Tox21 HCT-116 p53 Agonism Beta-lactamase Assay, Ratio, Phase 5 (AID 2283599)
Summary of the method: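 HCT-116 p53-bla cells (4000/well) plated 5 h, dosed with compound (217-fold DMSO dilution) for 16 h at 37 C; CCF4-AM substrate 2 h at room temperature. Activity is the 460/530 nm emission ratio (405 nm excitation), fitted in gain-of-signal direction versus DMSO.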

[12] = TOX21_p53_BLA_p5_viability: Viability Assessment in the Tox21 HCT-116 p53 Agonism Beta-lactamase Assay, Phase 5 (AID 2283600)
Summary of the method: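 Viability came from CellTiter-Glo ATP luminescence, read after 30 min at room temperature. Before this, HCT-116 p53-bla cells (4000/well) had 16 hours of compound exposure at 37C, with DMSO stocks diluted 217-fold on transfer.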

[13] = biological target: Cellular tumor antigen p53 (Homo sapiens) (UniProt P04637); assay: TOX21_p53_BLA_p4_ratio: Tox21 HCT-116 p53 Agonism Beta-lactamase Assay, Ratio, Phase 4 (AID 2283601)
Summary of the method: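 HCT-116 p53 beta-lactamase reporter cells (4000/well) preincubated 5 h, then compound (217-fold dilution of DMSO stock) for 16 h at 37C. CCF4-AM substrate added 2 h at room temperature; 460/530 nm emission ratio fitted upward versus DMSO.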

[14] = biological target: Thyroid hormone receptor alpha (Rattus norvegicus) + Thyroid hormone receptor beta (Rattus norvegicus) (UniProt P18113+P63059); assay: TOX21_TR_LUC_GH3_Antagonist_Followup: Tox21 GH3 Thyroid Hormone Receptor Antagonism Luciferase Follow-Up Assay (AID 2283942)
Summary of the method: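 Luminescence read-out (ONE-Glo, 30 min at room temperature) in GH3 reporter cells challenged with 1.0 nM T3 final. Compounds ran at 92 uM to 5nM over 15 concentrations for 24 h; DMSO served as negative control and baseline.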

THRB (gene 7068) = THRB (gene 7068) (UniProt P10828); assay: TOX21_TRB_BLA_Antagonist_Followup_ratio: Tox21 Thyroid Hormone Receptor beta Antagonism Beta-lactamase (BLA) Follow-Up Assay, Ratio (AID 2283958)
Summary of the method: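 Beta-lactamase reporter ratio (460/530 nm, CCF4-AM substrate, 2 h room temperature) was read in TRb-bla HEK293T cells after 18 h compound treatment (11 concentrations, triplicate) at 37C in 2% charcoal-stripped FBS medium. Loss of signal fitted against DMSO.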

[15] = TOX21_TRB_BLA_Antagonist_Followup_viability: Viability Assessment in the Tox21 Thyroid Hormone Receptor beta Antagonism Beta-lactamase (BLA) Follow-Up Assay (AID 2283961)
Summary of the method: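 ATP-based CellTiter-Glo luminescence (30 min, room temperature) run in the same wells as the TRβ-bla readout. Cells: GeneBLAzer HEK293T expressing GAL4-TRβ LBD, exposed 18 h at 37C to compounds at 11 concentrations in triplicate, stripped-serum medium.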

[16] = biological target: Retinoic acid receptor RXR-alpha (Homo sapiens) (UniProt P19793); assay: TOX21_TR_RXR_BLA_Antagonist_Followup_ratio: Tox21 Thyroid Hormone Receptor beta Retinoid X Receptor alpha (RXRa) Antagonism Beta-lactamase (BLA) Follow-Up Assay, Ratio (AID 2283972)
Summary of the method: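 After 5 h attachment at 37C, HEK293T RXRa-bla cells (2,500/well, 2% charcoal-stripped FBS, no phenol red) received compounds at 11 concentrations in triplicate for 16 h. Beta-lactamase read as 460:530 nm ratio after 2 h RT substrate loading.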

Measured: outcome

Chain of Cellular tumor antigen p53 (Homo sapiens) (P04637 whole entry, looked up): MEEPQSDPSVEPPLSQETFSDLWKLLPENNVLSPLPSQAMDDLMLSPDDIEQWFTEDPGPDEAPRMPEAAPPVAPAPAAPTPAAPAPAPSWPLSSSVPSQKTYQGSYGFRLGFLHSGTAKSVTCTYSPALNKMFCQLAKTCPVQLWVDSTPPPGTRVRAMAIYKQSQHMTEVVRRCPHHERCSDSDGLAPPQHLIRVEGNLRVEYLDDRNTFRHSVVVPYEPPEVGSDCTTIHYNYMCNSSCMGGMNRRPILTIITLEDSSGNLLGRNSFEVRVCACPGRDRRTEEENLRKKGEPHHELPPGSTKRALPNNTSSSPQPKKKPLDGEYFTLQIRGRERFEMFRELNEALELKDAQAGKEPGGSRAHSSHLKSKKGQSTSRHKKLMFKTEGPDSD
Chain of Retinoic acid receptor RXR-alpha (Homo sapiens) (P19793 whole entry, looked up): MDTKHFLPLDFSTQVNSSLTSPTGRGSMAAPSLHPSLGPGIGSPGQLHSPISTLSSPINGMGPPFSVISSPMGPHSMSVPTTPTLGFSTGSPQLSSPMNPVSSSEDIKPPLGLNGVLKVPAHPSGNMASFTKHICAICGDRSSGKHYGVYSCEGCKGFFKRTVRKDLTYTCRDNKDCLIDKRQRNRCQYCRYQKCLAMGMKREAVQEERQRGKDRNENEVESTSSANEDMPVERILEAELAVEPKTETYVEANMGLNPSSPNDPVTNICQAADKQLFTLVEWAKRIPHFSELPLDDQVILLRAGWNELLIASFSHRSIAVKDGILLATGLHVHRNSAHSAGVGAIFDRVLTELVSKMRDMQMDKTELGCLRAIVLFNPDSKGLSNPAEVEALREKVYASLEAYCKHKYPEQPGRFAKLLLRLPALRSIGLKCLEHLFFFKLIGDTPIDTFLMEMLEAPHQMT
Chain of THRB (gene 7068) (P10828 whole entry, looked up): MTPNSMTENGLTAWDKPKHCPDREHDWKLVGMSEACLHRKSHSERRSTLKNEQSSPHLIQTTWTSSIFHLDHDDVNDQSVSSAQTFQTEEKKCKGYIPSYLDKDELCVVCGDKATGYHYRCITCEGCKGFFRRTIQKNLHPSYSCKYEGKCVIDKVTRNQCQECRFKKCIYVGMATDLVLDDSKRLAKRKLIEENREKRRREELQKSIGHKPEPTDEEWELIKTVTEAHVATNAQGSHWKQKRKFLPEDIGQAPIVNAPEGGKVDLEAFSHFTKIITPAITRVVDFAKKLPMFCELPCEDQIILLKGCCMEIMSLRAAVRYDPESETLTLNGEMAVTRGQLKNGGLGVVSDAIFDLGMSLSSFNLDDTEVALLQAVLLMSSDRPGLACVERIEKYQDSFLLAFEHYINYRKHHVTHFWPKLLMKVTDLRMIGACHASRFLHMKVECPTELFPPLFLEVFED

CN[C@@H](C)Cc1ccccc1
inactive: [1] | [2] | [3] | [4] | [5] | [6] | [7] | [8]

Cc1nnc(-c2ccccc2)c(=O)n1N
inactive: [9] | [10]

CC(N)Cc1ccc(O)cc1 (centres undefined)
inactive: [9] | [10] | [11] | [12] | [13]

NNC(=O)c1cccnc1
inactive: [1] | [2] | [11] | [13]

CC(C)(Cl)[N+](=O)[O-]
inactive: [1] | [13]

Cl/C=C\Cl
inactive: [1] | [13]

COc1cc(CC(C)N)cc(OC)c1OC (centres undefined)
inactive: [1] | [2] | [11] | [13]

CCS(=O)(=O)CCSP(=O)(OC)OC
inactive: [1] | [13]

CCC1C(C)=NN=C(c2ccc(OC)c(OC)c2)c2cc(OC)c(OC)cc21 (centres undefined)
inactive: [1] | [11]

Cc1ccc(N)cc1C
inactive: [1] | [11] | [13]

O=C1OC2(c3cc(Br)c(O)cc3Oc3c2cc(Br)c(O)[c]3[Hg])c2ccccc21 (centres undefined)
inactive: [1] | [2] | [11] | [13] | [14] | THRB (gene 7068) | [15] | [16]

CC[N+]1(C)CCCC(OC(=O)C(O)(c2ccccc2)c2ccccc2)C1 (centres undefined)
inactive: [9] | [10] | [11] | [12]

CN(C)c1ccc(N=Nc2ccccc2)cc1
inactive: [9] | [10] | [2] | [12]

O=C1CN(O)C(c2ccccc2)=c2cc(Cl)ccc2=N1
inactive: [1] | [2] | [12] | [13]

Source: PubChem BioAssay (EPA / NIEHS)
